This note sets out measurements from article PMC13083723 (Patterns, 2026).

Molecules are shown by their SMILES. The whole screen tested about 5,400 compounds, of which about 190 (3.5%) showed an effect of 50% or more. The full list was thinned out, with strong results kept by preference. Non-standard residues stand in square brackets, D forms with d. Residues, ends and D or L forms follow the SMILES beside them. NMeF = CN[C@@H](Cc1ccccc1)C(=O)O

The assay has as its system Vero-E6. Kind of assay: primary screen, phospholipidosis by LipidTOX staining; higher = more effect of the substance. The note with it: 10 µM. In short, it runs like this: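 Drug-induced phospholipidosis detected with HCS LipidTOX Red reagent in Vero-E6 cells. Compounds tested at 10 μM, with amiodarone (10 μM) as positive control and DMSO (0.1 v/v %) as vehicle.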
In the case of `NC(N)=N/C(N)=N/CCc1ccccc1`, the result_ITMP is listed as -1.11%.
Take `CC[C@@H]1C(=O)N(C)c2cnc(Nc3ccc(C(=O)N[C@H]4CC[C@H](N5CCN(CC6CC6)CC5)CC4)cc3OC)nc2N1C(C)C`: the result_ITMP is listed as 81.5%.
The same measure for `CN(C)CC(O)Cn1c2ccc(Br)cc2c2cc(Br)ccc21` (stereo not shown): 28.6%.
With `C=C1/C(=C\C=C2/CCC[C@]3(C)[C@@H]([C@H](C)/C=C/C=C/C(O)(CC)CC)CC[C@@H]23)C[C@@H](O)C[C@@H]1O`, the result_ITMP was -2.42%.
Turning to `O=C1NCN(c2ccccc2)C12CCN(CCCC(c1ccc(F)cc1)c1ccc(F)cc1)CC2`, the result_ITMP is 1.98%.
Turning to `COc1cc(C(=O)NCc2ccc(OCCN(C)C)cc2)cc(OC)c1OC`, the result_ITMP is given as -1.29%.
As to `C=CC(=O)N1CCCC(n2nc(-c3ccc(Oc4ccccc4)cc3)c3c(N)ncnc32)C1` (stereo not shown), the result_ITMP came out at -4.8%.
The same measure for `CC1(C)[C@H]2CC[C@@]1(C)[C@H](O)[C@@H]2O`: -3.19%; for `CC(C)Oc1ccc(-c2nc(-c3cccc4c3CCC4NCCC(=O)O)no2)cc1C#N` (stereo not shown): -0.21%; for `CN(C(=O)Cc1ccccc1)C(CN1CCCC1)c1ccccc1` (stereo not shown): 6.1%.
Regarding `CC1(C)S[C@@H]2[C@H](NC(=O)Cc3ccccc3)C(=O)N2[C@H]1C(=O)[O-]`, the result_ITMP was -4.24%.
Take `CC(C)NCC(O)COc1ccc(CC(N)=O)cc1` (stereo not shown) [R4A_0002533_001 / SPE_K44993696]: the result_ITMP is -2.42%.
To `CCOc1cc(C(=O)N2CCC(N3CCN(C)CC3)CC2)ccc1Nc1ncc2c(n1)N(C1CCCC1)c1ccccc1C(=O)N2C` belongs 14.1%; to `Nc1nc(S)c2nc[nH]c2n1`, 26.6%; to `CN1CCN(C(c2ccccc2)c2ccccc2)CC1`, 16.1%.
As to `COc1ccccc1C1(O)CCN(CCCn2c3ccccc3c3ccccc32)CC1`, the result_ITMP stood at 52.4%.
In the case of `CSCCC(N)C(=O)O` (stereo not shown), the result_ITMP is -3.06%.
To `O=C(CCCN1CCC2(CC1)C(=O)NCN2c1ccccc1)c1ccc(F)cc1` belongs 20.3%; to `COc1cccc2c1C(=O)c1c(O)c3c(c(O)c1C2=O)C[C@@](O)(C(=O)CO)C[C@@H]3OC1C[C@H](N2CCO[C@H](OC)C2)C(O)[C@H](C)O1` (stereo partly shown), 0.2%.
The same measure for `Clc1ccc(N2CCN(Cc3c[nH]c4ncccc34)CC2)cc1`: 1.68%.
Regarding `O=S(=O)([O-])CC(S)CS` (stereo not shown), the result_ITMP worked out at -3.17%.
The same measure for `O=c1nc[nH]c2c([C@@H]3N[C@H](CO)[C@@H](O)[C@H]3O)c[nH]c12`: -0.15%; for `C=CCN.ClCC1CO1` (stereo not shown): -4.42%.
In the case of `COc1ccc(C[C@@H](C)[C@@H](C)Cc2ccc(OC)c(OC)c2)cc1OC`, the result_ITMP was 6.63%.
The same measure for `N[C@@H](CSS(=O)(=O)[O-])C(=O)O`: -1.62%; for `CCn1c2ccccc2c2cc(CNCc3ccccc3OC)ccc21`: 56.5%.
The same measure for `COc1cccc(CCc2ccccc2OCC[C@@H]2C[C@@H](O)CN2C)c1`: 90.4%; for `CC(C)(C)C(=O)Oc1ccc(S(=O)(=O)Nc2ccccc2C(=O)NCC(=O)[O-])cc1`: -1.15%; for `Cc1ccc(NC(=O)c2cccc(N(C)C)c2)cc1NC(=O)c1ccc(O)cc1`: -6.05%.
The same measure for `COc1cc(N)c(Cl)cc1C(=O)NC1CN2CCC1CC2` (stereo not shown): -9.6%; for `Cc1ccc(CC2(O)CCN(CCOc3ccc(O)cc3)CC2)cc1`: -3.85%.
Consider `O=C(O)[C@H]1CC[C@H](c2cc3cccnc3c(-c3cccc(F)c3)n2)CC1`, for which the result_ITMP is -0.01%.
The same measure for `CSCC[C@H](NC(=O)[C@H](CC(C)C)NC(=O)[C@@H](Cc1c[nH]c2ccccc12)NC(=O)[C@H](Cc1ccccc1)N(C)C(=O)[C@@H](Cc1c[nH]c2ccccc12)NC(=O)[C@@H](N)CCCN=C(N)N)C(N)=O` (H-R[dW][NMeF][dW]LM-NH2): -1.85%; for `CNCCCC12CCC(c3ccccc31)c1ccccc12`: 107%; for `Cc1cc(Nc2ncc(Cl)c(Nc3ccccc3S(=O)(=O)C(C)C)n2)c(OC(C)C)cc1C1CCNCC1`: 50.9%.
The same measure for `COc1ccc2nc3ccc(Cl)cc3c(SCCCN)c2c1`: -9.55%.
To `NC(=O)OC[C@@H]1[C@H](NC(=O)/C(=N\OCC(=O)[O-])c2csc(N)n2)C(=O)N1S(=O)(=O)[O-]` belongs 0.72%.
Take `COc1ccc(COc2ccc(Cc3cnc(N)nc3N)cc2OC)cc1`: the result_ITMP came to -3.18%.
For `CS(=O)(=O)CCNCc1ccc(-c2ccc3ncnc(Nc4ccc(OCc5cccc(F)c5)c(Cl)c4)c3c2)o1`, the result_ITMP is recorded as 91.4%.
For `Cc1cnc(Nc2ccc(OCCN3CCCC3)cc2)nc1Nc1cccc(S(=O)(=O)NC(C)(C)C)c1`, the result_ITMP is 122%.
`OCc1ccc(-c2nn(Cc3ccccc3)c3ccccc23)o1`: the result_ITMP is recorded as -1.24%.
The same measure for `CC(C)N1CCN(c2ccc(C(=O)c3c(-c4ccc(O)cc4)sc4cc(O)ccc34)cc2)CC1`: -7.16%.
On to `CCOc1cc(N2CCC(O)CC2)ccc1Nc1ncc2c(n1)N(C)c1ccccc1C(=O)N2C`, for which the result_ITMP is on record as 4.79%.
Turning to `O=C(Nc1ccccc1)Nc1ccc(-c2ccc(C(=O)[C@@H]3CCC[C@H]3C(=O)O)cc2)cc1` [R4A_0000400_001 / SPE_K28861668], the result_ITMP is recorded as -3.95%.
The same measure for `CN1CCC(=C2c3ccccc3CCc3sccc32)CC1`: 42.6%; for `CSc1ccc(C(=O)c2nc(O)[nH]c2C)cc1`: -1.45%.
Take `CS(=O)(=O)CCNCc1nc(-c2ccc3ncnc(Nc4ccc(OCc5cccc(F)c5)c(Cl)c4)c3c2)cs1`: the result_ITMP is 2.46%.
To `O=C(O)CCc1nc2ccccc2[nH]1` belongs -0.69%.
With `COc1ccc2[nH]c3nnc(C)c-3c(NCCOCCO)c2c1`, the result_ITMP was -1.31%.
To `C[C@H]1[C@H](C)CC[C@]2(C(=O)O)CC[C@]3(C)C(=CC[C@@H]4[C@@]5(C)CC[C@H](O)C(C)(C)[C@@H]5CC[C@]43C)[C@H]12` belongs -0.84%.
In the case of `C#Cc1cnc(O)nc1O`, the result_ITMP is reported as -3.59%.
Take `CCNC(=O)N1CCN(CCCC(c2ccc(F)cc2)c2ccc(F)cc2)CC1`: the result_ITMP is reported as 8.88%.
